Reference: paper PMC7862700, “An all-to-all approach to the identification of sequence-specific readers for epigenetic DNA modifications on cytosine”

Legend:
Experiment in all cases: DAPPL (digital affinity profiling via proximity ligation, sequencing); 10 mM Tris-HCl pH 7.5, 50 mM NaCl, 1 mM DTT, 4% glycerol, room temperature, 30 min; GST-TFs on glutathione beads, 16-mer random dsDNA library, 0.1% formaldehyde crosslink after washing; high values mean tight binding
Conditions in all cases: protein: recombinant; tags: N-terminal GST; dsDNA, one strand shown
[1] = target: ETV1 (Homo sapiens, UniProt P50549 1-477)
Method in brief: (§1)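 Pools of DNA-barcoded human transcription factors, expressed in yeast as GST fusions on glutathione beads and combined with a tag-only sample, were incubated with 200 nmole of a 16-mer random double-stranded DNA library. Incubation took 30 min at room temperature in Tris/NaCl/DTT/glycerol buffer and was followed by washing, 0.1% formaldehyde crosslinking, proximity ligation (BsaI/T4 ligase, 1 h, 37 °C), PCR amplification and sequencing on an Illumina NextSeq500. Binding signal is the ratio of a hexamer's read frequency for a factor to its frequency for the tag-only sample.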

[2] = target: T1, ERF (Homo sapiens, UniProt P50548 1-548)
T1 sequence: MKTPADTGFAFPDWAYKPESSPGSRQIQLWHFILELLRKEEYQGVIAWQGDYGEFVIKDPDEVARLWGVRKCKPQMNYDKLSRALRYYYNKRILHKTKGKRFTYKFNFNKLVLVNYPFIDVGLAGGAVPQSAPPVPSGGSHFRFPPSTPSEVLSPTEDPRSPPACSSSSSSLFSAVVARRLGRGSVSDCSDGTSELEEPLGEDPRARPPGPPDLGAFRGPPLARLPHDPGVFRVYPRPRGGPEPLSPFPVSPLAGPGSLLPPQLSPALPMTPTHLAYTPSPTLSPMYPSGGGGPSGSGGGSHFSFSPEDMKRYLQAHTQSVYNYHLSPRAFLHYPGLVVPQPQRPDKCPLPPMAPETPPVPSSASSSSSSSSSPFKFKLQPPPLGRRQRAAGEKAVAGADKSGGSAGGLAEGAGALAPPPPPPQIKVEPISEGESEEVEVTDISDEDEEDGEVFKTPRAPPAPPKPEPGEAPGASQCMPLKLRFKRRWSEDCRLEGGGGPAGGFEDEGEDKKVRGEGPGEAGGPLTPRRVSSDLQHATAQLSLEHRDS
Method in brief: as §1

[3] = target: T2, ETV3L (Homo sapiens, UniProt Q6ZN32 1-361)
T2 sequence: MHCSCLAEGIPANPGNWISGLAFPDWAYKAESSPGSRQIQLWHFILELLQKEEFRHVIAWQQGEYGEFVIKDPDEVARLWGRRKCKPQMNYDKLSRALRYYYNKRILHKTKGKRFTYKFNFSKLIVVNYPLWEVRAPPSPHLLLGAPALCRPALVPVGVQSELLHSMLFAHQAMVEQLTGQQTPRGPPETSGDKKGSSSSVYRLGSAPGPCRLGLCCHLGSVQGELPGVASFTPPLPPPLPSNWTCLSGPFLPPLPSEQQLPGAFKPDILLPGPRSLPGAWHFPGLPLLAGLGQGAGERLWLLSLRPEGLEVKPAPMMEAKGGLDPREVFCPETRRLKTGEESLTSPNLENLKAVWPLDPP
Method in brief: as §1

[4] = target: T3, ETS2 (Homo sapiens, UniProt P15036 1-469)
T3 sequence: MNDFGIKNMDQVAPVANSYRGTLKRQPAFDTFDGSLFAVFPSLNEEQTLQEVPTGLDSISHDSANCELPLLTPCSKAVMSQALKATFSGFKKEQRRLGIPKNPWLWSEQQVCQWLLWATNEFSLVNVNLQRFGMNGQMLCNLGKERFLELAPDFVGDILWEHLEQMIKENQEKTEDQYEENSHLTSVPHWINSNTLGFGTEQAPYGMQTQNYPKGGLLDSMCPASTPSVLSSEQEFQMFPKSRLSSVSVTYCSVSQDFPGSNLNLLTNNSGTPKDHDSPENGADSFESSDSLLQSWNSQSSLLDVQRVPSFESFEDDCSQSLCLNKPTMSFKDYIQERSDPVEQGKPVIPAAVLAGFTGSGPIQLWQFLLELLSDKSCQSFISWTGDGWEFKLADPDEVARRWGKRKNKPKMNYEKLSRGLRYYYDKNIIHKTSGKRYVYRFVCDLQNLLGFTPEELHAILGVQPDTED
Method in brief: as §1

[5] = target: T4, SPDEF (Homo sapiens, UniProt O95238 1-335)
T4 sequence: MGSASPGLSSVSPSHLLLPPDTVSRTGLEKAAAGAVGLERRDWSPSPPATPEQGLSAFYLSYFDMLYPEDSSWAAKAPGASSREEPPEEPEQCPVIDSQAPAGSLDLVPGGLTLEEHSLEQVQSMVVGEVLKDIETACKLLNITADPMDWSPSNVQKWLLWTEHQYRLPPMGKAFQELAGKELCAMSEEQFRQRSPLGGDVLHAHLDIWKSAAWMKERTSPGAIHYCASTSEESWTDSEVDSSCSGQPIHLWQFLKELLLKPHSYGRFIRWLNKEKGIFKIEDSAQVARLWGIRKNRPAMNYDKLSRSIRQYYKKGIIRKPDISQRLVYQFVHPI
Method in brief: as §1

[6] = target: T5, ETV7 (Homo sapiens, UniProt Q9Y603 1-341)
T5 sequence: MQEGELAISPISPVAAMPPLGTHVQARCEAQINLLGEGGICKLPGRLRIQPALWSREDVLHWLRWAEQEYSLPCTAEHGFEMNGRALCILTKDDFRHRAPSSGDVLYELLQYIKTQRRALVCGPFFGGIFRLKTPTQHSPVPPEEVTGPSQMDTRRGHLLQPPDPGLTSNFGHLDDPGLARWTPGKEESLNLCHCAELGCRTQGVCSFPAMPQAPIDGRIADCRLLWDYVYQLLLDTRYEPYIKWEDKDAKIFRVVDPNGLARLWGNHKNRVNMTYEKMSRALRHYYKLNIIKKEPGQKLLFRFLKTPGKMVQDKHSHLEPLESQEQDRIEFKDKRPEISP
Method in brief: as §1

[7] = target: T6, ELF5 (Homo sapiens, UniProt Q9UKW6-2 1-255)
T6 sequence: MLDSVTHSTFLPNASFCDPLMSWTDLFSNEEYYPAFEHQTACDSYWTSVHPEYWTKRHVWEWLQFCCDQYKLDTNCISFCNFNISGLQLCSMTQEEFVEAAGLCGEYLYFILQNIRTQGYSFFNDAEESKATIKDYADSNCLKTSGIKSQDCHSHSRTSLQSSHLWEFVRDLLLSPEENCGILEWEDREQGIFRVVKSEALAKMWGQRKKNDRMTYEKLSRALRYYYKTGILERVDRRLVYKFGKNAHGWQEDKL
Method in brief: as §1

[8] = target: T7, ETV3 (Homo sapiens, UniProt P41162-2 1-143)
T7 sequence: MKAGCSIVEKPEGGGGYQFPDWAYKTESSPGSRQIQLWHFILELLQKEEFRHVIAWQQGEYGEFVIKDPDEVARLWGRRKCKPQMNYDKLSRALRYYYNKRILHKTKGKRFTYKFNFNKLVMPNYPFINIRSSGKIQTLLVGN
Method in brief: as §1

[9] = target: ETV6 (Homo sapiens, UniProt P41212 1-452)
Method in brief: as §1

ETV1, sequence (P50549 whole entry, the tested form may be a part): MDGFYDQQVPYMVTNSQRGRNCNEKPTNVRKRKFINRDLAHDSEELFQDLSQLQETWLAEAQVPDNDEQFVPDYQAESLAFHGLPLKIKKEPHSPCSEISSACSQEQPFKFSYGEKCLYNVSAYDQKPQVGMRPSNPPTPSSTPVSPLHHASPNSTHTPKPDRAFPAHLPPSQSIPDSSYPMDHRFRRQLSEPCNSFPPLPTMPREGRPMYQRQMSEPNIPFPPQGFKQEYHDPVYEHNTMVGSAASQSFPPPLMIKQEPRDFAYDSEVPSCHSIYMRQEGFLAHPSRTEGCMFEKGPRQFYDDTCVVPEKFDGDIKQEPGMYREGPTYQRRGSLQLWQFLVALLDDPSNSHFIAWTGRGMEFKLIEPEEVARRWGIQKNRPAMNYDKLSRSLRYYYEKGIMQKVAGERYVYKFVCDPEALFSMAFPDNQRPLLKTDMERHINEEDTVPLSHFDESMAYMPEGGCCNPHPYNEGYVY
ETV6, sequence (P41212 whole entry): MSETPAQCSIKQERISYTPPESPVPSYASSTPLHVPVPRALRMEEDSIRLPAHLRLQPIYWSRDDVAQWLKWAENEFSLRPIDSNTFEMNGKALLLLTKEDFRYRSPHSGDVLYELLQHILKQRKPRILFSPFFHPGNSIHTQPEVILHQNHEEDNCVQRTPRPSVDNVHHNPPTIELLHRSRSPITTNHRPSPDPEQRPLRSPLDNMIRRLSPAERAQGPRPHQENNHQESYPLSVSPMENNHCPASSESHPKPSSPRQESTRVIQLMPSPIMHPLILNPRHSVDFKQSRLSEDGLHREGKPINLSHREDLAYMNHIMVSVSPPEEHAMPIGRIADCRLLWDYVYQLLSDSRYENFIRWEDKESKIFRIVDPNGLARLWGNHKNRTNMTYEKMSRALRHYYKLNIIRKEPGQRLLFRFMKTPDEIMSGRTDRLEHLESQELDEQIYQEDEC

AAATAC was tested, and the binding signal [1] was 1.39 fold enrichment (6-mer frequency, TF over GST control), the binding signal [2] was 1.48 fold enrichment (6-mer frequency, TF over GST control) and the binding signal [3] was 1.35 fold enrichment (6-mer frequency, TF over GST control). For the same sequence, the binding signal [4] was 1.39 fold enrichment (6-mer frequency, TF over GST control), the binding signal [5] was 1.41 fold enrichment (6-mer frequency, TF over GST control) and the binding signal [6] was 1.5 fold enrichment (6-mer frequency, TF over GST control). For the same sequence, the binding signal [7] was 1.52 fold enrichment (6-mer frequency, TF over GST control), the binding signal [8] was 1.39 fold enrichment (6-mer frequency, TF over GST control) and the binding signal [9] was 1.49 fold enrichment (6-mer frequency, TF over GST control).
